From PubChem BioAssay (NCI)
Compounds without any hit were thinned out: in the full panel of roughly 83,000, 20% have a hit.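 For each line, cells grew in 96-well plates with the test compound present at a single concentration for 48 hours.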

Key:
Test in all cases: NCI-60 one-dose screen, 48 h (100 = growth as untreated, 0 = no growth, -100 = all killed)
Conditions in all cases: 10 µM; active = growth percent below 10; inactive = the rest
NCI-H23 lung = system: NCI-H23 lung
NCI-H226 lung = system: NCI-H226 lung
NCI-H322M lung = system: NCI-H322M lung
HOP-62 NSCLC = system: HOP-62 NSCLC
NCI-H460 lung = system: NCI-H460 lung
A549/ATCC NSCLC = system: A549/ATCC NSCLC
786-0 renal = system: 786-0 renal
COLO 205 colon = system: COLO 205 colon
DU-145 prostate = system: DU-145 prostate
K-562 leukemia = system: K-562 leukemia
MALME-3M melanoma = system: MALME-3M melanoma
MDA-MB-231 breast = system: MDA-MB-231 breast
RXF 393 renal = system: RXF 393 renal
SF-268 CNS = system: SF-268 CNS
SF-295 CNS = system: SF-295 CNS
SF-539 CNS = system: SF-539 CNS
UACC-257 melanoma = system: UACC-257 melanoma
M14 melanoma = system: M14 melanoma
NCI-H522 lung = system: NCI-H522 lung

Measured: growth

CCCCN(CCCC)CCCO
inactive: NCI-H23 lung 104% | NCI-H226 lung 104% | NCI-H322M lung 136% | HOP-62 NSCLC 106% | NCI-H460 lung 109% | A549/ATCC NSCLC 106% | 786-0 renal 109% | COLO 205 colon 105% | DU-145 prostate 110% | K-562 leukemia 114% | MALME-3M melanoma 129% | MDA-MB-231 breast 116% | RXF 393 renal 119% | SF-268 CNS 101% | SF-295 CNS 124% | SF-539 CNS 101% | UACC-257 melanoma 113% | M14 melanoma 108%

Cc1ccncc1C(N)=O
inactive: NCI-H23 lung 119% | NCI-H226 lung 95.4% | NCI-H322M lung 104% | HOP-62 NSCLC 98.6% | NCI-H460 lung 101% | NCI-H522 lung 101% | A549/ATCC NSCLC 108% | 786-0 renal 106% | DU-145 prostate 106% | K-562 leukemia 101% | MALME-3M melanoma 106% | MDA-MB-231 breast 116% | SF-268 CNS 98.2% | SF-295 CNS 120% | SF-539 CNS 95.7% | UACC-257 melanoma 110% | M14 melanoma 103%

S=c1nn[nH]c2ccccc12
inactive: NCI-H23 lung 99.6% | NCI-H226 lung 93.8% | NCI-H322M lung 95.6% | HOP-62 NSCLC 98% | NCI-H460 lung 105% | A549/ATCC NSCLC 96.4% | 786-0 renal 111% | COLO 205 colon 93.4% | DU-145 prostate 120% | K-562 leukemia 99% | MALME-3M melanoma 148% | MDA-MB-231 breast 93.4% | RXF 393 renal 114% | SF-268 CNS 110% | SF-295 CNS 113% | SF-539 CNS 105% | UACC-257 melanoma 108% | M14 melanoma 102%

O=C(O)c1cccc([N+](=O)[O-])c1O
inactive: NCI-H23 lung 98.9% | NCI-H226 lung 104% | NCI-H322M lung 97.3% | HOP-62 NSCLC 96% | NCI-H460 lung 104% | NCI-H522 lung 101% | A549/ATCC NSCLC 111% | 786-0 renal 102% | COLO 205 colon 105% | DU-145 prostate 109% | K-562 leukemia 106% | MDA-MB-231 breast 103% | SF-268 CNS 106% | SF-295 CNS 90.8% | SF-539 CNS 114% | UACC-257 melanoma 107% | M14 melanoma 94.1%

O=C1c2ccccc2C(=O)N1OCc1ccccc1
inactive: NCI-H23 lung 111% | NCI-H226 lung 91.4% | NCI-H322M lung 93.4% | HOP-62 NSCLC 95.4% | NCI-H460 lung 113% | NCI-H522 lung 96.5% | A549/ATCC NSCLC 122% | 786-0 renal 99.5% | COLO 205 colon 108% | DU-145 prostate 112% | MALME-3M melanoma 98.2% | MDA-MB-231 breast 104% | RXF 393 renal 122% | SF-268 CNS 106% | SF-295 CNS 110% | SF-539 CNS 102% | UACC-257 melanoma 122% | M14 melanoma 108%

COc1ccc(C(C)C=O)cc1 (stereo not given)
inactive: NCI-H23 lung 106% | NCI-H226 lung 111% | NCI-H322M lung 122% | HOP-62 NSCLC 107% | NCI-H460 lung 108% | A549/ATCC NSCLC 105% | 786-0 renal 107% | COLO 205 colon 115% | DU-145 prostate 109% | K-562 leukemia 104% | MALME-3M melanoma 133% | MDA-MB-231 breast 110% | RXF 393 renal 139% | SF-268 CNS 114% | SF-295 CNS 115% | SF-539 CNS 99% | UACC-257 melanoma 117% | M14 melanoma 109%

Cc1cc(=O)[nH]c(NN=C2CCCC2)n1
inactive: NCI-H23 lung 122% | NCI-H226 lung 101% | NCI-H322M lung 108% | HOP-62 NSCLC 105% | NCI-H460 lung 116% | NCI-H522 lung 103% | A549/ATCC NSCLC 123% | 786-0 renal 102% | COLO 205 colon 118% | DU-145 prostate 112% | MALME-3M melanoma 108% | MDA-MB-231 breast 102% | RXF 393 renal 121% | SF-268 CNS 112% | SF-295 CNS 108% | SF-539 CNS 107% | UACC-257 melanoma 125% | M14 melanoma 112%

COc1ccc(C)cc1OC
inactive: NCI-H23 lung 96.4% | NCI-H226 lung 98.8% | NCI-H322M lung 88.8% | HOP-62 NSCLC 102% | NCI-H460 lung 107% | NCI-H522 lung 104% | A549/ATCC NSCLC 96.9% | 786-0 renal 105% | DU-145 prostate 99.6% | K-562 leukemia 92.9% | MALME-3M melanoma 97% | MDA-MB-231 breast 107% | RXF 393 renal 117% | SF-268 CNS 98.4% | SF-295 CNS 95.7% | SF-539 CNS 109% | UACC-257 melanoma 93.9% | M14 melanoma 115%

NC(C(=O)O)c1ccc([N+](=O)[O-])cc1 (stereo not given)
inactive: NCI-H23 lung 105% | NCI-H226 lung 103% | NCI-H322M lung 111% | HOP-62 NSCLC 96.5% | NCI-H460 lung 108% | A549/ATCC NSCLC 109% | 786-0 renal 109% | COLO 205 colon 104% | DU-145 prostate 109% | K-562 leukemia 113% | MALME-3M melanoma 121% | MDA-MB-231 breast 90.2% | RXF 393 renal 118% | SF-268 CNS 105% | SF-295 CNS 104% | SF-539 CNS 89.3% | UACC-257 melanoma 111% | M14 melanoma 99%
